Results reported in ChEMBL document CHEMBL4513149, “CO-ADD screening of MMV (CH) - MMV compounds” (2021).
Entries with a potency or affinity are not part of this list.

What was measured:
[1] = tested on: Klebsiella pneumoniae; conditions: Concentration 20 uM; ASSAY_TEST Inhibition of Bacterial Growth; detection method Absorption (OD600); MEDIA CAMHB; plate type 384well; NBS; CORNING #3640; time 18 hr
[2] = tested on: Candida albicans; conditions: 20 µM
[3] = tested on: Cryptococcus neoformans; conditions: Concentration 20 uM; ASSAY_TEST Inhibition of Fungal Growth; detection method Resazurin; Absorption (OD600-OD570); plate type 384well; NBS; CORNING #3640

Structure (SMILES)	Inhibition [1] [%]	Inhibition [2] [%]	Inhibition [3] [%]
Cc1nn(Cc2ccccc2)c(Cl)c1C(=O)NC1CCCCCC1	0.72	5.99	-4.17
CO[C@@H](C(=O)N1Cc2[nH]nc(NC(=O)c3ccc(N4CCN(C)CC4)cc3)c2C1)c1ccccc1 [DANUSERTIB]	10.18	3.17	-4
CC1(C)OB(O)c2ccc(C3=NOC(c4cc(Cl)c(F)c(Cl)c4)(C(F)(F)F)C3)cc21 (stereo not given)	23.09	3.03	-7.16
Nc1c2c(nc3sc4c(c13)CCCC4)CCCC2	3.88	0.42	-9.94
CO[C@@H]1CN(c2ccc(C#CC3(O)CN4CCC3CC4)c(Cc3ccccc3)n2)C[C@H]1O (stereo not given in full)	0.81	1.57	0.17
Cc1nn(C)c(C)c1NS(=O)(=O)c1c(Cl)cc(-c2ccnc(N3CCNCC3)c2)cc1Cl	16.22	6.45	-5.82
CNCCC(Oc1ccc(C(F)(F)F)cc1)c1ccccc1 (stereo not given) [FLUOXETINE]	7.93	1.88	2.51
Cc1cccc(C(=O)Nc2ccnc(N(C)C3CCN(CC(C)C)CC3)c2)c1	8.58	4.57	-6.76
CC(=O)Oc1ccccc1C(=O)Nc1ncc([N+](=O)[O-])s1 [NITAZOXANIDE]	13.55	26.7	17.15
Cc1cc(C2=NOC(c3cc(Cl)c(F)c(Cl)c3)(C(F)(F)F)C2)ccc1C(=O)NCc1ccc2c(c1)C(C)(C)OB2O (stereo not given)	14.68	4.25	-8.68
